Sampled rows, rich in hits. Any-hit rate of the full collection: about 9.5%.
Pf growth 96h – inhibits malaria parasite growth, 96 h. P. falciparum luciferase reporter growth, 96 h. Potency, µM (highest dose often 28.7 µM), without a hit: at the highest dose activity change, negative = inhibition, usual class: inhibitors. 320,000 tested, 6.9% active; note: potency is the fitted concentration of half-maximal effect; % is set by controls: 0 for no effect and ±100 for the full control effect
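Parasite growth measured via integrated firefly luciferase reporter in P. falciparum. Infected erythrocytes at 2% hematocrit, 0.05% parasitemia final were treated 96 hours at 37 C under 5% CO2, and luminescence was read.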
SARS PLpro yeast-1 – blocks SARS-CoV papain-like protease in a yeast assay; S. cerevisiae expressing SARS-CoV PLpro, growth rescue; Potency, µM (series often up to 32.9 µM), inactives show top-dose activity, positive = growth rescue, actives largely listed as activators; 330,000 tested, 0.19% active; AID 485353; calls by dose curve; note: potency is the fitted concentration of half-maximal effect; 0% is about no effect; nearly all actives have a fitted effect of over 55% in size
NS1 function inh – blocks influenza NS1 protein function. AID 2326. 270,000 tested, 0.4% active. Potency, µM (titrated, usually from 46.1 µM), without a hit: at the top dose activity, positive = more growth; calls by dose curve; note: potency is the fitted concentration of half-maximal effect; actives are rising curves; nearly all actives have a fitted effect of over 50% in size
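OD600 was taken as the measure of yeast growth restored by compound in an NS1-expressing S. cerevisiae strain. Cells had been washed out of glucose medium and diluted 1:100 into galactose -URA medium, pH 6.0.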
Pf growth 48h – P. falciparum growth inhibition at 48 hours (one generation); P. falciparum luciferase growth in erythrocytes, 48 h; Potency, µM (highest dose often 28.7 µM), inactives show at the highest dose activity change, negative = inhibition, actives largely listed as inhibitors; 310,000 tested, 5.9% active; AID 504832; note: potency is the fitted concentration of half-maximal effect; % is set by controls: 0 for no effect and ±100 for the full control effect
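Luciferase-expressing parasites in RBCs, 2% Hct / 0.1% parasitemia final; RPMI 1640 + 0.5% Albumax; 37 C, 5% CO2, one generation; luminescence read-out, lower signal = inhibition.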
RE007 growth inh – less growth of the S. pombe RE007 Vpr strain. S. pombe RE007 Vpr strain, BacTiter-Glo ATP luminescence, 24 h. Potency, µM (doses to about 92.2 µM), inactives show top-dose activity change, negative = less growth, hits mostly inhibitors. 360,000 tested, 0.21% active; active = well fitted falling curve with a large enough effect; inconclusive = small, poorly fitted or top-dose-only effect; inactive = no such curve, though single readings can be large or run the other way; note: potency is the fitted concentration of half-maximal effect; % is set by controls: 0 for no effect and ±100 for the full control effect; nearly all actives have a fitted effect of over 50% in size
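Fission yeast strain RE007, carrying one chromosomally integrated HIV-1 vpr copy, was seeded at OD 0.01 in PMG+AL medium with 23 nL pinned compound. After 24 h at 30 °C and 99% humidity, viability was read by BacTiter-Glo luminescence.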
SARS PLpro yeast-2 – Rescues yeast growth by inhibiting SARS-CoV PLpro; yeast expressing SARS-CoV PLpro, growth phenotype rescue; shares compounds with SARS PLpro yeast-1; calls only; 1,000 tested, 19% active; call rule not given here
* = called active by the depositor; i = inactive; ? = inconclusive; / = not tested or not shown; + = active, no number. Unless noted, calls come from the whole dose curve; as a rule, active = well fitted inhibition curve with a large enough effect; inconclusive = small, poorly fitted or top-dose-only effect, or another doubt; inactive = no such curve, though single readings can be large or run the other way.

SMILES | Pf growth 96h | SARS PLpro yeast-1 | NS1 function inh | Pf growth 48h | RE007 growth inh | SARS PLpro yeast-2
CCCc1c(Cc2cccc(F)c2)ncn1Cc1cccc(-c2ccccc2)c1 | / | / | / | / | -14.2% | /
CSCCC(NC(=O)c1ccco1)C(=O)NCC(C)(C)N1CCOCC1 (stereo not drawn) | 4.3% | 1.1% | / | 1.2% | -10.7% | /
Cc1ccc(NC(=O)c2nc[nH]c2C(=O)NCCCCCCNC(=O)c2[nH]cnc2C(=O)Nc2ccc(C)cc2)cc1 | / | 12.6µM* | / | / | 0.1% | i
O=C(Nc1nc2ccc(F)cc2s1)c1cccc(S(=O)(=O)N2CCc3ccccc32)c1 | ? | 3.16µM* | 13.5% | -2.2% | 5.0% | i
CCN(CC)S(=O)(=O)c1ccc(NC(=S)NC(=O)CC(C)C)cc1 | ? | / | ? | ? | -3.0% | i
CCCCc1ccc(NC(=S)NN2CCOCC2)cc1 | 28.2% | 10µM* | 24.9% | 24.2% | 8.5% | +
Cc1ccc(SCCCCN2C(=O)NC(C)(C)C2=O)cc1 | 45.1% | ? | -5.5% | 5.1% | -0.6% | i
NC1=NN(c2c(Cl)cc(Cl)cc2Cl)C(=O)C1 | / | / | / | / | 8.6% | /
O=C(CCl)Nc1cccc2ncccc12 | 0.6% | 11.2µM* | -1.7% | 2.33µM* | -3.8% | +
CC(/C=C/c1ccccc1)=N\NC(N)=S | ? | 12.6µM* | -48.1% | 10.4µM* | 0.4% | +
COc1ccc(S(=O)(=O)N(CC(=O)N2CCN(c3ccccc3OC)CC2)c2ccccc2)cc1 | 22.3% | 4.47µM* | ? | ? | 27.3% | i
CCOc1ccc(CCNC(=O)CCn2ccc3cc(S(=O)(=O)N4CCCC4)ccc32)cc1 | ? | -5.5% | -2.8% | ? | 0.0% | /
CCOC(=O)c1c(-c2ccc(OC)cc2)csc1/N=C/C1=C(O)CCCC1=O | ? | ? | 26.5% | -22.8% | 0.0% | i
CCOC(=O)C1(C(=O)OCC)NC(=O)CC1CC(C)C (stereo not drawn) | / | / | / | / | 6.7% | /
CCCCNC(=O)C1CCN(S(=O)(=O)c2c(C)noc2/C=C\c2ccc(OC)cc2)CC1 | 10.4µM* | ? | -0.4% | / | 9.7% | +
Cn1c(=O)c2c(nc(C(O)c3ccccc3)n2C)n(C)c1=O (stereo not drawn) | / | / | / | / | 2.1% | /
N#CN(CC(N)=O)c1nc(N2CCCCC2)nc(N2CCCCC2)n1 | -8.0% | ? | 1.9% | ? | -0.2% | i
Cc1cc(=O)c(C(=O)Nc2cccc(C(=O)NC3CC3)c2)nn1-c1ccccc1 | / | / | / | / | 5.6% | /
CC(C)OCCCn1c(=O)c2ccccc2n2c(CCC(=O)NCc3ccccn3)nnc12 | ? | -3.1% | -1.5% | -10.8% | -16.6% | /
COc1cc(/C=N/NC(=O)c2cccnc2)ccc1OC(=O)c1ccc([N+](=O)[O-])cc1 | ? | 1.7% | / | 15.9% | 6.0% | /
CC(C)CNC(=S)NC(=O)c1ccccc1Cl | 37.3% | ? | 10.2% | 31.4% | -18.8% | i
Cc1ccc(OCC(=O)N/N=C\c2c(C)[nH]n(-c3ccccc3)c2=O)c([N+](=O)[O-])c1 | ? | 5.62µM* | -0.1% | -27.0% | -13.1% | +
O=C1C(Cc2ccccc2)Nc2ncnc(N3CCc4ccccc4C3)c2N1Cc1ccccc1 (stereo not drawn) | / | 1.8% | / | / | -1.9% | /
CC[C@](N)(C(=O)O)C(C)C | / | / | 0.0% | / | / | /
CC(=O)NC1=C(Nc2ccc(N(C)C)cc2)C(=O)c2ccccc2C1=O | ? | -3.0% | 6.5% | ? | ? | /
SMILES | Pf growth 96h | SARS PLpro yeast-1 | NS1 function inh | Pf growth 48h | RE007 growth inh | SARS PLpro yeast-2
Cc1ccc2cc(C(c3nnnn3C3CCCC3)N(Cc3ccccc3)Cc3ccco3)c(=O)[nH]c2c1 (stereo not drawn) | ? | 2.2% | 2.3% | / | 5.4% | /
Cc1ccc(C(=O)N/C(=C\c2cn(C)c3ccccc23)C(=O)NCCCN2CCOCC2)cc1 | -8.8% | 0.6% | 14.2% | ? | -8.3% | /
CN(Cc1cccs1)C(=O)C1CCN(S(=O)(=O)c2ccccc2)CC1 | ? | 0.2% | / | ? | 15.2% | /
Cc1ccccc1OCc1n[nH]c(=S)n1Cc1ccccc1 | ? | ? | 2.4% | 1.1% | 13.1% | ?
COc1cccc(/C=N/NC(=O)c2cc(-c3cccn3C)n[nH]2)c1O | ? | 7.08µM* | 26.5% | ? | 5.5% | ?
Cc1nn(CC(=O)NC2(C)CCS(=O)(=O)C2)c(C)c1S(=O)(=O)N(C)C (stereo not drawn) | / | ? | / | / | -0.9% | i
COc1ccc(N(CC(=O)NCc2ccccc2Cl)S(=O)(=O)c2c(C)noc2C)cc1 | ? | -3.1% | -9.8% | ? | 0.7% | /
COc1ccccc1N(CC(=O)N/N=C/c1c(O)ccc2ccccc12)S(C)(=O)=O | -104.7% | 11.2µM* | 26.4% | 0.0% | 18.4% | +
CCC(C)[C@H](NC(=O)[C@@H]1Cc2ccccc2CN1)C(=O)Nc1ccc2c(c1)OCO2 (stereo partly drawn) | ? | 2.0% | -6.0% | ? | 10.7% | /
COc1ccccc1-c1cn[nH]c1-c1ccc(O)cc1O | ? | 2.3% | 18.2% | ? | 6.6% | /
CCc1ccccc1NC(=O)CN1CCN(C(=O)c2ccc(OCc3cn4ccccc4n3)cc2)CC1 | ? | ? | / | ? | -13.1% | i
CCc1ccc(NC(=O)CSc2nc3cc(C(=O)OC)ccc3c(=O)n2Cc2ccco2)cc1 | -12.0% | -4.5% | 4.4% | 33.6% | -9.9% | /
NC(=O)NCCC1=CCCCC1 | 20.8% | 8.5% | -3.2% | / | -8.0% | /
O=C(CSCc1cccc(Br)c1)NC1CC1 | 26.4% | ? | 19.8% | -17.5% | 5.4% | i
CCOC(=O)c1cnc2ccc(OC)cc2c1Nc1ccc2c(c1)OCCO2 | ? | -6.1% | -166.8% | ? | -10.9% | /
COc1ccc(CCC(=O)Nc2ccc(OC)c(S(=O)(=O)N3CCCCC3)c2)cc1 | ? | -7.5% | / | ? | -1.2% | /
COc1cccc(/C=N/NC(=O)C(=O)N/N=C/c2cccc(OC)c2O)c1O | 0.1% | ? | 4.9% | 0.0% | 4.6% | +
CCc1nn(CC(=O)NCCCN(C)Cc2ccccc2)c(=O)c2cc3sc(C)cc3n12 | -23.9% | 0.7% | -9.8% | -11.3% | 9.7% | /
CCOC(=O)C1CCN(CC(=O)c2c(C)n(C)c3ccc(OC)cc23)CC1 | 3.6% | 1.1% | 2.7% | 15.4% | 1.8% | /
COc1cccc(OCCSc2nc(N)cc(N)n2)c1 | 8.2% | / | -104.7% | / | -8.8% | i
NNC(=O)/C(=N/Nc1ccccc1)S(=O)(=O)c1ccc(Cl)cc1 | 11.7µM* | ? | ? | 9.28µM* | 9.9% | i
CCC(=O)c1ccc(N2CCN(C(=O)c3cc([N+](=O)[O-])ccc3N3CCN(C)CC3)CC2)c(F)c1 | 9.28µM* | ? | 5.5% | ? | 2.4% | +
CC(=O)NCCC(=O)Nc1nc(-c2ccc3ccccc3c2)cs1 | 3.1% | ? | -1.1% | 27.6% | 1.4% | i
CCc1nc2ccc(C(=O)NCCCN(C)C)cn2c1N(CC)CCOC | / | / | / | / | -7.6% | /
COc1cccc(CN2CCN(S(=O)(=O)c3ccc(Br)cc3)CC2)c1 | / | 3.8% | -34.8% | 4.7% | -5.8% | /

From PubChem
